# Measured values reported in PubChem BioAssay.
# Results filed as inconclusive are left out. Activity calls are given as the source filed them. Unless noted, the rule behind the calls is not given here.
# Tests used:
# [1] = target: Mitogen-activated protein kinase 7 (Homo sapiens) (UniProt Q13164); assay: Gal4-ERK5 driven luciferase induction – cell-based, HTS, primary screen (AID 1508626;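 active = luciferase signal above three times the same-plate solvent-only control wells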;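 note: luciferase driven by Gal4-ERK5 fusion binding five Gal4 sites before minimal TATA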); settings: HeLa Gal4-ERK5 transactivation, 18 h, at 5 µM, stronger effect = higher value
# Mitogen-activated protein kinase 7 (Homo sapiens), sequence (Q13164 whole entry, looked up, the tested form may be a part): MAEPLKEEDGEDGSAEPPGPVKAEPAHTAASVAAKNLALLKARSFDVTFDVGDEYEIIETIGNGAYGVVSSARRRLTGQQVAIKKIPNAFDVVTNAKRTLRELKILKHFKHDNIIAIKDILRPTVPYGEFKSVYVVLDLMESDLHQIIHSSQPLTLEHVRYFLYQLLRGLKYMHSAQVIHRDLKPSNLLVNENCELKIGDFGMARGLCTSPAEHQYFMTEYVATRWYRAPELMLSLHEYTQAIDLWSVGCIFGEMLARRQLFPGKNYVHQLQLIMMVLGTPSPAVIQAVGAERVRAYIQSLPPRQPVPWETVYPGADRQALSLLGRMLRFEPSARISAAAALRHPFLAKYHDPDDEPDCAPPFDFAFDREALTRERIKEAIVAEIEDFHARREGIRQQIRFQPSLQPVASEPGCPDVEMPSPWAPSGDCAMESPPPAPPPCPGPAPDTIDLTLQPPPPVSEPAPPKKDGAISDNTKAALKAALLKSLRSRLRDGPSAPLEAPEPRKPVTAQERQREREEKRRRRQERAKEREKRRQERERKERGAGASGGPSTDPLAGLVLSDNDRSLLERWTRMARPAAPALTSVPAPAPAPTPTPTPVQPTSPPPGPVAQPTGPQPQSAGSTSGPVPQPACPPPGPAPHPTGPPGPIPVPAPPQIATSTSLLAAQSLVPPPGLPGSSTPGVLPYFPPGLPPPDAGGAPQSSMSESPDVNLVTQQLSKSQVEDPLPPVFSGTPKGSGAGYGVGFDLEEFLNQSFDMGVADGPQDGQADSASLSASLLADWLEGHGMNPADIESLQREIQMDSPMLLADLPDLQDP
# [2] = viability loss in pontine glioma line – cell-based, SU-DIPG-IV, MIPE4.0, CellTiter-Glo, qHTS, dose response (AID 1347063; cut-off not given, nearly all actives have AC50 up to about 30 µM;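 note: compound exposure lasted 48 hours before the viability readout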); settings: CellTiter-Glo ATP luminescence
# [3] = viability loss in pontine glioma line – cell-based, SU-DIPG-XIII, MIPE5.0, CellTiter-Glo, qHTS, dose response (AID 1347064; cut-off not given, nearly all actives have AC50 up to about 23 µM;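 for AC50: cells exposed to compound for 48 hours before the viability read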); settings: CellTiter-Glo ATP luminescence
# [4] = viability loss in pontine glioma line – cell-based, SU-DIPG-XXV, MIPE5.0, CellTiter-Glo, qHTS, dose response (AID 1347065; cut-off not given, nearly all actives have AC50 up to about 26 µM;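 note: cells exposed to compound for 48 hours before ATP readout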); settings: CellTiter-Glo ATP luminescence
# [5] = growth inhibition of DIPG cells – cell-based, MIPE4.0 library, CellTiter-Glo luminescence, qHTS (AID 1347066; cut-off not given, nearly all actives have AC50 up to about 30 µM;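 note: cells exposed to compound for 48 hours before readout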); settings: SU-DIPG-VI viability, CellTiter-Glo ATP luminescence
# [6] = JHH-DIPG-1 glioma cell viability, MIPE5.0 library, CellTiter-Glo luminescence, qHTS (AID 1347067; cut-off not given, nearly all actives have AC50 up to about 26 µM;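 note: cells exposed to compound for 48 hours before readout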); settings: JHH-DIPG-1 glioma viability, CellTiter-Glo ATP luminescence
# [7] = compounds altering viability of human ES cells (AID 493140); settings: human embryonic stem cell survival screen; stronger effect = higher value;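 note: cells exposed to compounds for four days before counting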
# [8] = compounds altering circadian rhythm period length – cell-based, LOPAC library, luminescence reporter (AID 2774); settings: circadian reporter cells, at 7 µM, actives lie on both sides;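 note: values are relative to mean of DMSO wells on each plate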
# [9] = system: Hepatitis C virus NS3 helicase; assay: blockers of NS3h binding to ssDNA – biochemical, fluorescence polarization, LOPAC1280 library, primary screen (AID 687035; in the data active = inhibition above about 37%); settings: Purified HCV NS3 helicase, Cy5-dT15 ssDNA binding fluorescence polarization; stronger effect = higher value; concentration not given here
# [10] = compounds altering Cy5-DNA-NS3h complex signal – biochemical, LOPAC1280, artefact control for HCV NS3 helicase inhibitor project (AID 687037); settings: Cy5-DNA-NS3h complex fluorescence interference counterscreen
# [11] = compounds altering HSF1 focus formation in cells – imaging, Selleck Cancer Library (AID 1347162; in the data active = plate-normalised HSF1 focus index below about 0.46); settings: human cells, HSF1 nuclear foci imaging, at 10 µM; SSMD: measured here: HSF1 foci SSMD mean; cell count: measured here: cell number; plate-normalised HSF1 focus index: stronger effect = lower value
# [12] = blockers of cellular phospholipid synthesis – cell-based, LOPAC library, screen 4, primary screen (AID 1347384); settings: animal cells, phospholipid biosynthesis inhibition screen; at 10 µM
structure (smiles),measurement,setting,value
OCCc1ccccc1,luciferase signal,[1],108 AU (inactive)
CCN(CC)CCOc1ccc2c(c1)C(=O)c1cc(OCCN(CC)CC)ccc1-2,luciferase signal,[1],108 AU (inactive)
O=C1OC2(c3ccc(O)cc3Oc3cc(O)ccc32)c2ccccc21,luciferase signal,[1],52 AU (inactive)
CCOC(=O)c1ccc(O)cc1,luciferase signal,[1],64 AU (inactive)
CNCc1ccccc1,luciferase signal,[1],56 AU (inactive)
CCOCC(O)COc1ccc(NC(=O)CC[S+](C)C)cc1 (centres undefined),outcome,[2],inactive
same,outcome,[3],inactive
same,outcome,[4],inactive
same,outcome,[5],inactive
same,outcome,[6],inactive
C[C@@]12C(=O)OC(=O)[C@]1(C)C1CCC2O1,survival,[7],0.417 (inactive)
CC(O)Cn1cnc2c1c(=O)n(C)c(=O)n2C (centres undefined),survival,[7],7 (inactive)
same,luciferase signal,[1],104 AU (inactive)
NC(=O)CCCCC1CCSS1 (centres undefined),luciferase signal,[1],44 AU (inactive)
O=C(OOC(=O)c1ccccc1)c1ccccc1,luciferase signal,[1],104 AU (inactive)
CN(C)CCCOc1nn(Cc2ccccc2)c2ccccc12,survival,[7],9 (inactive)
same,luciferase signal,[1],92 AU (inactive)
CC[C@@H](CO)NCCN[C@@H](CC)CO,luciferase signal,[1],40 AU (inactive)
COc1cc(C(=O)NCCCCCC(=O)O)cc(OC)c1OC,luciferase signal,[1],36 AU (inactive)
CC1=C(/C=C/C(C)=C/C=C/C(C)=C/C(=O)Nc2ccc(O)cc2)C(C)(C)CCC1,period change,[8],-0.145 h (inactive)
same,survival,[7],116 (inactive)
same,inhibition,[9],-3% (inactive)
same,fluorescence ratio (interference),[10],1 (inactive)
same,AC50,[2],4.81 µM (active)
same,AC50,[3],16.6 µM (active)
same,AC50,[4],14.8 µM (active)
same,AC50,[5],9.59 µM (active)
same,AC50,[6],20.9 µM (active)
same,SSMD,[11],-4.16
same,cell count,[11],7280
same,plate-normalised HSF1 focus index,[11],0.851 (inactive)
same,outcome,[12],active
CC[N+](CC)(CC)CCOc1ccc(/C=C/c2ccccc2)cc1,inhibition,[9],-3% (inactive)
same,fluorescence ratio (interference),[10],1 (inactive)
same,outcome,[12],inactive
CC#C[C@]1(O)CC[C@H]2[C@@H]3CCC4=CC(=O)CCC4=C3[C@@H](c3ccc(N(C)C)cc3)C[C@@]21C,period change,[8],0.39 h (inactive)
same,survival,[7],27.7 (inactive)
same,inhibition,[9],-1% (inactive)
same,fluorescence ratio (interference),[10],0.9 (inactive)
same,AC50,[2],0.418 µM (active)
same,AC50,[4],29.5 µM (active)
same,AC50,[5],2.96 µM (active)
same,outcome,[12],inactive
same,luciferase signal,[1],36 AU (inactive)
CC1(CN2CCC(n3c(=O)[nH]c4ccccc43)CC2)OCc2ccccc2-n2cccc21 (centres undefined),outcome,[2],inactive
same,outcome,[5],inactive
same,SSMD,[11],2.84
same,cell count,[11],7080
same,plate-normalised HSF1 focus index,[11],1.16 (inactive)
CCn1ccnc1CC1COc2ccccc2O1 (centres undefined),period change,[8],0.33 h (inactive)
same,inhibition,[9],-4% (inactive)
same,fluorescence ratio (interference),[10],1 (inactive)
same,outcome,[12],inactive
Cc1ccc(=O)n(-c2ccccc2)c1,period change,[8],-0.085 h (inactive)
same,inhibition,[9],-4% (inactive)
same,fluorescence ratio (interference),[10],1 (inactive)
same,outcome,[12],inactive
Cn1ccc2cc3c(cc21)CCN3C(=O)Nc1cccnc1,period change,[8],0.355 h (inactive)
same,inhibition,[9],-3% (inactive)
same,fluorescence ratio (interference),[10],0.9 (inactive)
same,outcome,[2],inactive
same,outcome,[3],inactive
same,outcome,[4],inactive
same,outcome,[5],inactive
same,outcome,[6],inactive
same,outcome,[12],inactive
CN=C(NC#N)Nc1ccc(C2=NNC(=O)CC2C)cc1 (centres undefined),period change,[8],0.035 h (inactive)
COCCOC(=O)C1=C(C)NC(C)=C(C(=O)OC/C=C/c2ccccc2)C1c1cccc([N+](=O)[O-])c1 (centres undefined),inhibition,[9],-1% (inactive)
same,fluorescence ratio (interference),[10],1 (inactive)
same,outcome,[12],active
CCN1CCC[C@H]1CNC(=O)c1c(OC)ccc(Br)c1OC,survival,[7],12.3 (inactive)
COC(=O)[C@@H]1CC2=CC(=O)CC[C@]2(C)[C@@]23O[C@@H]2C[C@@]2(C)[C@@H](CC[C@@]24CCC(=O)O4)[C@H]13,outcome,[3],inactive
same,outcome,[5],inactive
same,outcome,[6],inactive
Cc1cc(C)c(/C=C2\C(=O)Nc3ccccc32)[nH]1,period change,[8],0.375 h (inactive)
same,inhibition,[9],6% (inactive)
same,fluorescence ratio (interference),[10],1 (inactive)
same,outcome,[3],inactive
same,outcome,[6],inactive
same,outcome,[12],inactive
CN1CCC[C@@H]1Cc1c[nH]c2ccc(CCS(=O)(=O)c3ccccc3)cc12,outcome,[12],inactive
same,luciferase signal,[1],48 AU (inactive)
OC(CN1CCC(Cc2ccc(F)cc2)CC1)c1ccc(Cl)cc1 (centres undefined),inhibition,[9],-3% (inactive)
same,fluorescence ratio (interference),[10],1 (inactive)
same,outcome,[2],inactive
same,outcome,[5],inactive
same,outcome,[12],inactive
CN(C)C/C=C(/c1ccc(Br)cc1)c1cccnc1,period change,[8],-0.15 h (inactive)
same,survival,[7],24.8 (inactive)
same,inhibition,[9],1% (inactive)
same,fluorescence ratio (interference),[10],1 (inactive)
same,outcome,[12],inactive
CCOC(=O)c1cnc2c(cnn2CC)c1NN=C(C)C,period change,[8],0.065 h (inactive)
same,inhibition,[9],-2% (inactive)
same,fluorescence ratio (interference),[10],1 (inactive)
same,outcome,[12],inactive
COc1ccc2c(c1OC)C(=O)O[C@@H]2[C@H]1c2c(cc3c(c2OC)OCO3)CCN1C,period change,[8],-0.03 h (inactive)
same,survival,[7],2.92 (inactive)
same,inhibition,[9],-2% (inactive)
same,fluorescence ratio (interference),[10],1 (inactive)
same,outcome,[12],inactive
same,luciferase signal,[1],44 AU (inactive)
COCC(=O)O[C@]1(CCN(C)CCCc2nc3ccccc3[nH]2)CCc2cc(F)ccc2[C@@H]1C(C)C,period change,[8],-0.16 h (inactive)
same,inhibition,[9],-2% (inactive)
same,fluorescence ratio (interference),[10],1 (inactive)
same,outcome,[12],inactive
c1cc(CN2CCCCC2)cc(OCCCNc2nc3ccccc3s2)c1,period change,[8],-0.085 h (inactive)
same,inhibition,[9],-2% (inactive)
same,fluorescence ratio (interference),[10],1 (inactive)
same,outcome,[12],inactive
CC(C)C(=O)c1c(C(C)C)nn2ccccc12,period change,[8],-0.095 h (inactive)
same,inhibition,[9],-1% (inactive)
same,fluorescence ratio (interference),[10],1 (inactive)
same,outcome,[12],inactive
Cc1ccc2c(c1)c1c3n2CCNC3CCC1 (centres undefined),survival,[7],11.2 (inactive)
FC(F)(F)c1ccccc1-n1ccnc1,period change,[8],-0.115 h (inactive)
same,inhibition,[9],0% (inactive)
same,fluorescence ratio (interference),[10],1 (inactive)
same,outcome,[12],inactive
